# Experiments:
# Experiment in all cases: PBM binding z-score (relative to random genomic background probes); higher = stronger binding; sequences stand for … in GC…GCGATTGACAGCGTAGAATGAAGG
# [1] = system: FXR:RXRa (NR concentration 270 nM, RXRa partner concentration 90 nM)
# Outline: (§1)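 Binding z-scores take random background probes as their reference. They come from custom Agilent 4×180K protein-binding microarrays incubated 1 h with ligand-free nuclear receptor dimers, with antibodies against each partner (one per run) detecting binding. Scanned fluorescence was regression-normalized.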
# [2] = system: LXRa:RXRa (NR concentration 270 nM, RXRa partner concentration 90 nM)
# Outline: as §1
# [3] = system: LXRa homodimer (NR concentration 270 nM)
# Outline: as §1
# [4] = system: LXRb:RXRa (NR concentration 270 nM, RXRa partner concentration 90 nM)
# Outline: as §1
# [5] = system: LXRb homodimer (NR concentration 270 nM)
# Outline: as §1
# [6] = system: PPARa:RXRa (NR concentration 270 nM, RXRa partner concentration 90 nM)
# Outline: as §1
# [7] = system: PPARg:RXRa (NR concentration 180 nM, RXRa partner concentration 90 nM)
# Outline: as §1
# [8] = system: PPARg:RXRa 270nM:90nM, anti-RXR (NR concentration 270 nM, RXRa partner concentration 90 nM)
# Outline: as §1
# [9] = system: PPARg:RXRa 30nM:10nM, anti-RXR (NR concentration 30 nM, RXRa partner concentration 10 nM)
# Outline: as §1
# [10] = system: PPARg:RXRa 90nM:30nM, anti-RXR (NR concentration 90 nM, RXRa partner concentration 30 nM)
# Outline: as §1
# [11] = system: PPARg:RXRa DBDmut IVT, anti-RXR (DBD mutation: RXRa K156A/R161A, NR concentration 270 nM, RXRa partner concentration 90 nM)
# Outline: as §1
# [12] = system: PPARg:RXRa IVT, anti-PPARg (NR concentration 270 nM, RXRa partner concentration 90 nM)
# Outline: as §1
# [13] = system: PPARg DBDmut:RXRa IVT, anti-PPARg (DBD mutation: PPARg1 K132A/R137A, NR concentration 270 nM, RXRa partner concentration 90 nM)
# Outline: as §1
# [14] = system: PPARg DBDmut IVT, anti-PPARg (DBD mutation: PPARg1 K132A/R137A, NR concentration 270 nM)
# Outline: as §1
# [15] = system: PPARg homodimer (NR concentration 180 nM)
# Outline: as §1
# [16] = system: PXR:RXRa (NR concentration 270 nM, RXRa partner concentration 90 nM)
# Outline: as §1
# [17] = system: PXR homodimer (NR concentration 270 nM)
# Outline: as §1
# [18] = system: RARa:RXR (NR concentration 270 nM, RXRa partner concentration 90 nM)
# Outline: as §1
# [19] = system: RARa homodimer (NR concentration 270 nM)
# Outline: as §1
# [20] = system: RARb:RXRa (NR concentration 270 nM, RXRa partner concentration 90 nM)
# Outline: as §1
Sequence,PBM binding z-score [1],PBM binding z-score [2],PBM binding z-score [3],PBM binding z-score [4],PBM binding z-score [5],PBM binding z-score [6],PBM binding z-score [7],PBM binding z-score [8],PBM binding z-score [9],PBM binding z-score [10],PBM binding z-score [11],PBM binding z-score [12],PBM binding z-score [13],PBM binding z-score [14],PBM binding z-score [15],PBM binding z-score [16],PBM binding z-score [17],PBM binding z-score [18],PBM binding z-score [19],PBM binding z-score [20]
GCTTGTAGATCAAGCTTAAGAAAGACTAAGCTAA,-0.441,-0.75,-0.914,-0.777,-1.32,-0.455,-0.439,-0.251,-0.693,-0.381,0.937,0.0262,-0.496,-0.218,-0.356,-0.566,-0.868,-0.0967,-0.929,-1.78
TCAGACAGGTGAAGGTAGCTCAGGTACGCAGTCG,0.513,0.567,-0.0814,0.434,-0.218,1.02,0.481,1.75,3.33,2.65,2.37,0.501,0.112,0.071,0.349,0.216,-0.0197,0.316,0.354,1.07
TCTTGTAGATCAAAGGTTACGAAAGCCGAAGCCT,2.01,2.2,0.222,2.27,-0.174,4.71,8.72,8.23,7.86,8.98,2.12,3.96,0.521,0.147,1.11,2.41,-0.449,3.28,-0.123,2.14
CTCGAAAGCTCGTGCTCAGGTGAGTATACCAAAC,-0.575,-0.866,-0.669,-0.84,-0.65,-0.803,-0.599,-0.812,-0.841,-0.913,-0.844,-0.272,-1.04,-0.415,-0.882,-0.746,-0.669,-0.62,-1.18,-1.07
CCTCGGAGGACATCAGGAGGTCAGAGCTGCCAGA,1.63,1.87,1.11,1.17,-0.894,1.93,0.267,0.414,-0.801,-0.136,-0.368,0.307,-1.23,-1.84,1.23,2.19,0.0732,2.43,0.115,2.74
TCACATAGGTAATACAGGTGAAAGTCGGCATCTA,0.672,0.976,0.424,0.83,0.142,1.66,1.04,2.47,3.63,3.03,2.54,1.8,1.44,0.888,0.824,0.746,0.212,1.26,0.821,0.68
TCGAGTAAGTTACCAATGGGGCATTCAGCTTTCT,-0.407,-0.177,-0.53,0.203,-0.792,0.13,-0.296,0.61,0.958,0.917,0.719,-0.101,-0.374,-1.05,-0.441,0.0133,-0.765,0.11,-0.447,-0.0716

# Source: the supplement of paper PMC6555819
